Screening data from PubChem.
The full list was thinned out, with hits kept by preference.
FECH block: human FECH heme synthesis enzyme inhibition; 20,000 tested, 3.3% active; P22830; calls only at 10 µM (by protocol); purified FECH, Ni-mesoporphyrin absorbance 550 nm;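 active = enzyme reaction rate more than 3 SD below the solvent-only control wells on the same plate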;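 also: lower slope than DMSO wells means FECH inhibition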
Target sequence (P22830 whole entry, looked up): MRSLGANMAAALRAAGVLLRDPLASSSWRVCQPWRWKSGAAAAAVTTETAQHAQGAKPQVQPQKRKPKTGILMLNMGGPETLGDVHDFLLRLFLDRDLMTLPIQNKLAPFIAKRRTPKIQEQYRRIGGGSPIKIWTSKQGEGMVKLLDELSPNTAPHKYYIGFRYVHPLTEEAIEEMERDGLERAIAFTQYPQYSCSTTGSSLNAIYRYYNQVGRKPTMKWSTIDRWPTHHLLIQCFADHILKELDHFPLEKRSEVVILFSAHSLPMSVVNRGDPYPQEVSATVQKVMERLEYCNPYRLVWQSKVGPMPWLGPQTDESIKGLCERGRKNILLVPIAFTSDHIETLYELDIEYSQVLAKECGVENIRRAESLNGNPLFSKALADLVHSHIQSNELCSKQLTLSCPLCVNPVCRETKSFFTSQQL
Starred values were filed as active, the others as inactive; i = inactive; + = active, no number.

SMILES | FECH block
Cc1ccc(S(=O)(=O)Nc2ccc(Sc3c(C)c(C)nc4ncnn34)cc2)cc1C | i
Cc1ccc(-c2nc(C(N)=O)c3c(n2)n(-c2ccc(C)c(C)c2)c(=O)n3Cc2ccccc2)cc1 | i
O=C1CC(=O)Nc2cc(S(=O)(=O)N3CCOCC3)ccc2N1 | i
COc1ccc(NC(=O)CN2CCN(Cc3ccccc3Cl)S2(=O)=O)cc1OC | i
O=C(Nc1ccc(Br)cc1F)N1CCC(n2cnc3cccnc32)CC1 | +
O=C1OCCN1CCn1cnc(-c2ccccc2)c1-c1cc2ccccc2o1 | i
Cc1ccc(NC(=O)CN2c3ccc(Br)cc3-c3ccccc3S2(=O)=O)cc1C | +
Cc1ccc(C2=CC(c3ccc(Cl)cc3)n3nc(NC(=O)c4ccc(F)cc4)nc3N2)cc1 (centres undefined) | +
CN1CCn2nc(C(=O)NCCSc3cn[nH]n3)cc2C1 | i
COc1c(F)cccc1C(=O)N(C)Cc1ccc(C)o1 | i
O=C(NCc1ccccc1)c1nc[nH]c1C(=O)N1CCC(Cc2ccccc2)CC1 | i
C=Cc1ccc(Cn2c(=O)c3cnc(-c4cccnc4)nc3n(C)c2=O)cc1 | i
CC(C)c1cc(C(=O)NCc2nc(-c3ccccc3)n[nH]2)n(C)n1 | i
CCOc1ccccc1NCc1cc(=O)n2[nH]c(NCc3ccc(F)cc3)nc2n1 | i
COc1ccc(NC(=O)CN2CCCN(Cc3cccc(F)c3)S2(=O)=O)cc1 | i
CCc1c(C)nc2ncnn2c1Sc1ccc(NC(=O)Nc2cccc(C(=O)OC)c2)cc1 | i
CCC(C)N(Cc1cccnc1)C(=O)c1cncc(C)c1 (centres undefined) | i
CCc1cc(Sc2ccccc2NC(=O)C(C)C)n2nc(C)nc2n1 | i
CCCN(c1nc2nc(C)cc(C)n2n1)S(=O)(=O)c1ccc(C)cc1 | +
C/C=C(\C)CN1CCC(OCc2cccnc2)CC1 | i
Cc1ccn2c(=O)cc(COc3cccc(NC(=O)c4cccc(Br)c4)c3)nc2c1 | i
Cc1nc(C(C)C)ncc1C(=O)N(C)Cc1cc(C(C)(C)C)n[nH]1 | i
CCOc1ccc(C(=O)NCc2nc3cccnc3n2Cc2ccc(C)cc2)cc1 | i
Cc1ccc(C)c(NS(=O)(=O)c2cc(N3C(=O)CCS3(=O)=O)ccc2C)c1 | i
CN1CC(=O)N(CC(=O)Nc2ccc3c(c2)OCO3)c2ccccc2C1=O | +
SMILES | FECH block
CC(C)Cc1nc(CCCN2CCCCC2=O)n(-c2ccccc2)n1 | i
Cc1ccc(NC(=O)CNc2nccc(-c3ccc(C)nc3C)n2)c(F)c1 | i
COc1ccc(NS(=O)(=O)c2ccc(N)c(S(N)(=O)=O)c2)cc1 | +
CCN(Cc1noc(C)n1)C(=O)c1cn[nH]c1-c1cccc(OC)c1 | i
COc1ccc(CNc2nc3nc(CNc4ccc(F)cc4)cc(=O)n3[nH]2)cc1 | +
COCCCNC(=O)C1CCC(Cn2c(=O)c3sccc3n(CC(N)=O)c2=O)CC1 (centres undefined) | i
COc1cccc(OCC(=O)N2CCC3(CCN(C)C3)CC2)c1 | i
COc1cc(OC)cc(C(=O)Nc2ccccc2Sc2c(C)c(C)nc3nc(-c4ccccc4)nn23)c1 | i
CCC(C(=O)Nc1cc(Cl)ccc1OC)n1c(C(=O)OC)cc2ccsc21 (centres undefined) | i
Cc1cccc(N(Cc2nc3nc(C)cc(C)n3n2)C(=O)c2ccco2)c1 | i
Cc1ccn2c(=O)cc(COc3cccc(NC(=O)COc4ccc(C)c(C)c4)c3)nc2c1 | i
CCc1ccccc1NCc1cc(=O)n2[nH]c(NCc3ccccc3)nc2n1 | i
Cc1ccccc1NC(=O)N1CCC(n2cnc3cccnc32)CC1 | i
CCCc1cc(Sc2ccc(NC(=O)c3ccco3)cc2)n2ncnc2n1 | i
CCOc1ccc(NC(=O)c2cc(-c3ccc(OC)c(S(N)(=O)=O)c3)n[nH]2)cc1 | i
CC(C)c1ccc2c(c1)-c1ccccc1S(=O)(=O)N2CC(=O)NCCCN1CCOCC1 | i
CN1C(=O)c2ccccc2Sc2cc(-c3noc(COc4ccc(F)cc4)n3)ccc21 | i
CCc1ccc(NCc2cc(=O)n3[nH]c(NCc4ccccc4)nc3n2)cc1 | i
Cc1ccc(C(=O)N(Cc2nc3nc(C)cc(C)n3n2)c2cccc(C)c2)cc1 | +
CCOc1ccccc1N(Cc1nc2nc(C)cc(=O)n2[nH]1)C(=O)c1ccccc1F | i
Cc1cc(C)cc(Oc2cc(SCC(=O)Nc3ccccc3C)ncn2)c1 | +
CCN1C(SCC(=O)Nc2cccc(C)c2C)=NS(=O)(=O)c2ccccc21 | +
O=C(CNC(c1cccs1)C1CCCCC1)Nc1cnccn1 (centres undefined) | i
Cn1c(=O)n(CCOc2ccc(F)cc2)c(=O)c2cnc(-c3ccc(Cl)cc3)nc21 | i
CC1(C(=O)NC2CCCC2)C(=O)n2c(cc3cc(Cl)ccc32)C(=O)N1c1ccc(F)cc1 (centres undefined) | i
SMILES | FECH block
COc1ccc(CC(=O)NCCn2c(CCc3ccccc3)nc3cccnc32)c(Cl)c1 | i
CN(C)C(=O)c1ccc(-c2ccc(COCCN)cc2)cc1 | +
COc1cc(C)c(S(=O)(=O)N2CCN(c3nc(C)cc(N4CCOCC4)n3)CC2)cc1C | i
CCCc1c(C)nc2ncnn2c1Sc1ccccc1NC(=O)c1cccc(OC)c1 | +
COc1ccc(OC)c(Nc2c(-c3ccc4c(c3)CCCC4)c(=O)c2=O)c1 | i
Cc1cc(N2CCCCC2)nc(N2CCN(S(=O)(=O)c3ccccc3)CC2)n1 | i
Cc1cc(N(C)C)nc(Nc2ccc(NC(=O)C3CCCO3)cc2)n1 (centres undefined) | i
CCOc1ccccc1NC(=O)CN1CCN(Cc2ccccc2C)S1(=O)=O | +
NS(=O)(=O)c1ccc(CCNC(=O)CCn2cnc3c([nH]c4ccc(F)cc43)c2=O)cc1 | i
Cc1nc(-c2ccc(C(=O)N3CCCC3C(=O)N3CCN(c4cccc(C)c4C)CC3)cc2)no1 (centres undefined) | i
Cc1cc(N(C)C)nc(N2CCN(S(=O)(=O)c3ccc(Oc4ccccc4)cc3)CC2)n1 | i
CCN1C(SCC(=O)Nc2ccccc2F)=NS(=O)(=O)c2ccccc21 | +
O=S(=O)(NCc1ccccc1)N1CC2C[C@@H]3CC1C[C@H](C2)C3 | i
Cc1cccc(CN2CCCN(CC(=O)Nc3ccccc3F)S2(=O)=O)c1 | +
O=C(NCCn1c(-c2ccncc2)nc2cccnc21)Nc1ccc(Br)cc1F | i
CCCc1c(C)nc2ncnn2c1Sc1ccc(NC(=O)Cc2ccc(OC)cc2)cc1 | i
CS(=O)(=O)c1ccc(-c2nc3c(cc2C(N)=O)CCC3)cc1 | i
CCc1c(C)nc2ncnn2c1Sc1ccc(NC(=O)Nc2ccccc2Br)cc1 | i
CN1C(=O)C(CCC(=O)N2CCCOCC2)(Cc2ccccc2)c2ccccc21 (centres undefined) | i
CC(=O)NCCc1cn(-c2cccc(OC(C)C)c2)cn1 | +
CCc1cn[nH]c1C1CCCN(C(=O)c2cc(-c3c(C)nn(C)c3C)nn2C)C1 (centres undefined) | i
COc1cc(OC)cc(C(=O)Nc2ccccc2Sc2c(C)c(C)nc3ncnn23)c1 | +
Cc1cccc(-c2cc(N3CCN(S(=O)(=O)c4cnn(C(F)F)c4C)CC3)ncn2)c1 | i
O=C(Cn1[nH]c(=O)ccc1=O)N1CC[C@@H](c2ccc3ccccc3c2)[C@H](O)C1 | i
COc1ccccc1CNC(=O)CN1C(=O)CC(c2ccc(Br)s2)=Nc2ccccc21 | i
Cc1cc(C)n(-c2cc(NCc3ccccc3)ncn2)n1 | i
